From PubChem BioAssay AID1159580 (chemical genetic matrix, 2015)
Hit rate of the full screen: of about 5,500 compounds, about 2,000 (36%) were called active. About 18% were inconclusive and are not listed. Rule as the data show it: active = normalized growth mostly below about 0.91 (no sharp cut-off); inconclusive = no clear call, values can overlap the other calls; inactive = mostly above about 0.92. The list shows a part of the results.

Experiment: chemical genetic growth profiling, strain panel (AID 1159580);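 also: tested at 20 µM; growth read once vehicle control cultures reached saturation at 30 °C; 1 = growth at the plate median or of vehicle wells; lower values mean less growth of the strain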
Settings: growth OD

Measured: normalized growth

COC(=O)NC(=S)Nc1ccccc1NC(=S)NC(=O)OC
active: S. cerevisiae deletion strains, locus YLR320W, strain mms22, hits give low values 0.856 | S. cerevisiae deletion strains, locus YNL071W, strain lat1, hits give low values 0.772
inactive: S. cerevisiae deletion strains, locus YJR075W, strain HOC1, hits give low values 1.01 | S. cerevisiae deletion strains, locus YKL009W, strain mrt4, hits give low values 0.995 | S. cerevisiae deletion strains, locus YKL068W, hits give low values 0.996 | S. cerevisiae deletion strains, locus YKL085W, strain MDH1 (second series), hits give low values 1 | S. cerevisiae deletion strains, locus YKL085W, strain MDH1, hits give low values 1 | S. cerevisiae deletion strains, locus YKL160W, strain elf1, hits give low values 0.952 | S. cerevisiae deletion strains, locus YKL190W, strain CNB1, hits give low values 1.01 | S. cerevisiae deletion strains, locus YKR001C, strain vps1, hits give low values 0.991 | S. cerevisiae deletion strains, locus YKR026C, strain gcn3, hits give low values 0.974 | S. cerevisiae deletion strains, locus YKR091W, strain srl3, hits give low values 0.97 | S. cerevisiae deletion strains, locus YLL001W, strain dnm1, hits give low values 0.972 | S. cerevisiae deletion strains, locus YLL026W, hits give low values 0.981 | S. cerevisiae deletion strains, locus YLL041C, strain sdh2, hits give low values 0.978 | S. cerevisiae deletion strains, locus YLR027C, strain aat2, hits give low values 0.975 | S. cerevisiae deletion strains, locus YLR039C, strain RIC1, hits give low values 1.02 | S. cerevisiae deletion strains, locus YLR058C, strain SHM2, hits give low values 1 | S. cerevisiae deletion strains, locus YLR102C, strain apc9, hits give low values 1.01 | S. cerevisiae deletion strains, locus YLR113W, strain HOG1, hits give low values 0.983 | S. cerevisiae deletion strains, locus YLR221C, strain rsa3, hits give low values 0.974 | S. cerevisiae deletion strains, locus YLR258W, strain gsy2, hits give low values 0.985 | S. cerevisiae deletion strains, locus YLR262C, strain YPT6 (second series), hits give low values 0.987 | S. cerevisiae deletion strains, locus YLR262C, strain YPT6, hits give low values 0.989 | S. cerevisiae deletion strains, locus YLR268W, strain sec22, hits give low values 1.07 | S. cerevisiae deletion strains, locus YLR330W, strain CHS5, hits give low values 1 | S. cerevisiae deletion strains, locus YLR342W, strain FKS1 (second series), hits give low values 0.988 | S. cerevisiae deletion strains, locus YLR342W, strain FKS1, hits give low values 0.97 | S. cerevisiae deletion strains, locus YLR357W, strain rsc2, hits give low values 0.92 | S. cerevisiae deletion strains, locus YLR370C, strain arc18, hits give low values 0.98 | S. cerevisiae deletion strains, locus YLR371W, strain rom2, hits give low values 1.02 | S. cerevisiae deletion strains, locus YLR384C, strain iki3, hits give low values 0.964 | S. cerevisiae deletion strains, locus YLR418C, strain cdc73, hits give low values 0.972 | S. cerevisiae deletion strains, locus YML016C, strain PPZ1, hits give low values 1 | S. cerevisiae deletion strains, locus YML032C, strain rad52, hits give low values 1.05 | S. cerevisiae deletion strains, locus YML120C, strain ndi1, hits give low values 0.97 | S. cerevisiae deletion strains, locus YML124C, strain tub3, hits give low values 1 | S. cerevisiae deletion strains, locus YMR058W, strain fet3, hits give low values 0.957 | S. cerevisiae deletion strains, locus YMR078C, strain ctf18, hits give low values 1.02 | S. cerevisiae deletion strains, locus YMR125W, strain sto1, hits give low values 0.974 | S. cerevisiae deletion strains, locus YMR129W, hits give low values 0.98 | S. cerevisiae deletion strains, locus YMR205C, strain PFK2, hits give low values 0.97 | S. cerevisiae deletion strains, locus YMR223W, strain ubp8, hits give low values 0.978 | S. cerevisiae deletion strains, locus YMR231W, strain pep5, hits give low values 0.993 | S. cerevisiae deletion strains, locus YMR263W, strain SAP30, hits give low values 1.02 | S. cerevisiae deletion strains, locus YMR307W, strain GAS1, hits give low values 0.983 | S. cerevisiae deletion strains, locus YNL067W, strain RPL9B, hits give low values 1.02 | S. cerevisiae deletion strains, locus YNL128W, strain TEP1, hits give low values 1.01 | S. cerevisiae deletion strains, locus YNL153C, strain GIM3, hits give low values 0.99 | S. cerevisiae deletion strains, locus YNL183C, strain NPR1, hits give low values 0.902 | S. cerevisiae deletion strains, locus YNL209W, strain ssb2, hits give low values 1.01 | S. cerevisiae deletion strains, locus YNL233W, strain BNI4, hits give low values 1.03 | S. cerevisiae deletion strains, locus YNL248C, strain rpa49, hits give low values 0.93 | S. cerevisiae deletion strains, locus YNL250W, strain rad50, hits give low values 0.989 | S. cerevisiae deletion strains, locus YNL271C, strain bni1, hits give low values 1.01 | S. cerevisiae deletion strains, locus YNL298W, strain CLA4, hits give low values 0.978 | S. cerevisiae deletion strains, locus YNL307C, strain MCK1, hits give low values 0.986 | S. cerevisiae deletion strains, locus YNL322C, strain KRE1 (second series), hits give low values 0.985 | S. cerevisiae deletion strains, locus YNL322C, strain KRE1, hits give low values 0.998 | S. cerevisiae deletion strains, locus YNR049C, strain mso1, hits give low values 0.99 | S. cerevisiae deletion strains, locus YNR052C, strain pop2, hits give low values 1.01 | S. cerevisiae deletion strains, locus YOL006C, strain TOP1, hits give low values 1.09 | S. cerevisiae deletion strains, locus YOL012C, strain htz1 1.25 | S. cerevisiae deletion strains, locus YOL147C, strain pex11, hits give low values 1.01 | S. cerevisiae deletion strains, locus YOR001W, strain rrp6, hits give low values 0.986 | S. cerevisiae deletion strains, locus YOR061W, strain CKA2, hits give low values 1.01 | S. cerevisiae deletion strains, locus YOR069W, strain VPS5, hits give low values 1.01 | S. cerevisiae deletion strains, locus YOR070C, strain gyp1, hits give low values 0.985 | S. cerevisiae deletion strains, locus YOR080W, strain dia2, hits give low values 1.01 | S. cerevisiae deletion strains, locus YOR083W, strain WHI5, hits give low values 0.97 | S. cerevisiae deletion strains, locus YOR106W, strain vam3, hits give low values 0.887 | S. cerevisiae deletion strains, locus YOR136W, strain idh2, hits give low values 0.999 | S. cerevisiae deletion strains, locus YOR144C, strain elg1, hits give low values 1.01 | S. cerevisiae deletion strains, locus YOR184W, strain ser1, hits give low values 1.01 | S. cerevisiae deletion strains, locus YOR231W, strain MKK1, hits give low values 0.986 | S. cerevisiae deletion strains, locus YOR265W, strain rbl2, hits give low values 1 | S. cerevisiae deletion strains, locus YOR270C, strain vph1, hits give low values 0.858 | S. cerevisiae deletion strains, locus YOR290C, strain snf2, hits give low values 0.959 | S. cerevisiae deletion strains, locus YOR316C, strain cot1, hits give low values 1.01 | S. cerevisiae deletion strains, locus YPL051W, strain arl3, hits give low values 0.957 | S. cerevisiae deletion strains, locus YPL055C, strain LGE1, hits give low values 0.98 | S. cerevisiae deletion strains, locus YPL078C, strain atp4, hits give low values 0.989 | S. cerevisiae deletion strains, locus YPL106C, strain sse1, hits give low values 0.998 | S. cerevisiae deletion strains, locus YPL240C, strain hsp82, hits give low values 1 | S. cerevisiae deletion strains, locus YPL241C, strain CIN2, hits give low values 1.01 | S. cerevisiae deletion strains, locus YPL256C, strain CLN2, hits give low values 1.01 | S. cerevisiae deletion strains, locus YPR119W, strain clb2, hits give low values 1.02 | S. cerevisiae deletion strains, locus YPR141C, strain kar3, hits give low values 0.994 | S. cerevisiae deletion strains, locus YPR163C, strain tif3, hits give low values 1.03 | S. cerevisiae deletion strains, locus YPR167C, strain met16, hits give low values 1.01 | S. cerevisiae deletion strains, strain wtn01, hits give low values 1.02 | S. cerevisiae strains, strain wild type, hits give low values 0.996
